SMARCA2 act = activators of SMARCA2 function. 370,000 compounds, 1% hits. MG213 cells, MMTV-luciferase reporter, dexamethasone, overnight. activation, % at 9.1 µM. AID 652017; in the data active = activation above about 7.8%;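 note: 0% = vehicle wells and 100% = reference activator wells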
GRIN3A LBD mod = modulates the human NR3A ligand-binding domain. NR3A LBD differential scanning fluorimetry, Tm shift; 0% = protein alone, 100% = glycine-bound protein. Tm shift relative to glycine control, % at 25 µM. 340,000 compounds, 2.5% hits. AID 1259313;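 active = melting temperature shift of at least 10% of the positive control shift, at one fixed dose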
esBAF inh = blocks esBAF chromatin remodeling in mouse ES cells; 350,000 compounds, 2% hits; Bmi1-luciferase knock-in reporter, 24 h; 100% = twice the neutral-well signal; reporter increase, % at 12.5 µM; AID 602393; in the data active = activation above about 40%; inconclusive = no clear call, values can overlap the other calls;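 note: 0% = median of the plate's neutral control wells and 100% = double that signal; a rise in the Bmi1 reporter signal indicates esBAF inhibition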
Vif inh = inhibitors of HIV Vif; inhibition, % at 7.49 µM; 340,000 compounds, 0.35% hits; AID 602346; HEK293T cells, Vif self-association by quenched fluorescence, imaging, 24 h; in the data active = inhibition above about 50%, passing the limit was not always enough; inconclusive = no clear call, values can overlap the other calls; inactive = below about 31%
NadD block = NadD (S. aureus) enzyme inhibition; purified NadD enzyme, colorimetric absorbance read-out; inhibition, % at 20 µM; 360,000 compounds, 0.78% hits; AID 602399; in the data active = inhibition above about 26%
SKN-1 block = blocks SKN-1 activity in C. elegans; C. elegans VP596 Pgst-4::GFP/RFP ratio, acrylamide-induced, 24 h; 360,000 compounds, 0.49% hits; inhibition, % at 21.8 µM;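 active = interference check ratio from 0.5 to 1.5 plus GFP to RFP signal ratio inhibition reaching or exceeding a fixed threshold, cut at about 30% in these data, passing the limit was not always enough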
* marks the source's active call; other numbers are inactive results; ? = inconclusive; nt = no result shown. In the library only some 5.2% were active in any assay of this set; here they are far more common.

SMILES | SMARCA2 act | GRIN3A LBD mod | esBAF inh | Vif inh | NadD block | SKN-1 block
O=C(NCCN1CCCCC1)[C@H]1[C@H](CO)[C@H]2Cn3c(cccc3=O)[C@H]2N1Cc1ccccn1 | nt | nt | 5 | nt | nt | nt
Oc1ccccc1-c1n[nH]c(-c2ccccc2O)n1 | -4 | 23* | nt | -12 | 0 | 6
O=C(N/N=C\c1cccnc1)c1cc(-c2ccc(Cl)s2)[nH]n1 | 1 | 23* | nt | -7 | 0 | -11
C[C@@H]1CN([C@H](C)CO)C(=O)c2cccc(NC(=O)c3ccncc3)c2O[C@@H]1CN(C)S(=O)(=O)c1ccc(F)cc1 | nt | nt | 0 | nt | nt | nt
COCCn1c(=N)c(S(=O)(=O)c2ccc(Br)cc2)cc2c(=O)n3ccccc3nc21 | 1 | 0 | 5 | -2 | 15 | 12
CCC/C(=N/Nc1ccc(Cl)cc1)c1cnnc(-c2ccccc2)n1 | nt | -1 | nt | nt | nt | nt
CC(C)CC#Cc1ccc2c(c1)O[C@@H](CN(C)C(=O)CN(C)C)[C@@H](C)CN([C@H](C)CO)S2(=O)=O | nt | nt | 2 | nt | nt | nt
CC(=O)N1[C@@H]2c3ccc(-c4ccccc4)c(=O)n3C[C@H]1[C@H](CO)[C@H]2C(=O)NC1Cc2ccccc2C1 | nt | nt | 2 | nt | nt | nt
c1ccc(Cn2nnnc2C(c2ccccc2)N2CCN(c3nc4ccccc4s3)CC2)cc1 (centres undefined) | 1 | 0 | nt | -3 | 7 | 13
c1ccc(CSc2ncn(-c3ccccc3)n2)cc1 | 3 | -1 | 45* | nt | 0 | 16
C/C=C\C=C/C(=O)Nc1cccc(C2=NOC3(C2)C[C@@H](C(N)=O)N(C(=O)/C=C/C=C\C)C3)c1 (some centres undefined) | nt | -2 | 1 | 2 | 31* | -11
CC(C)c1ccc(Nc2ncccc2C(=O)O)cc1 | 7 | 9 | 60* | 8 | -2 | -4
c1ccc(-c2csc(N3CCSCC3)n2)cc1 | 8 | 2 | nt | -5 | 0 | 29
Oc1cc2c(cc1C(c1ccc(Cl)c(Cl)c1)N1CCCC1)OCO2 (centres undefined) | -6 | 40* | nt | 0 | 13 | 8
CO[C@@H]1CN(C)C(=O)c2ccc(NC(=O)c3cc(C)on3)cc2OC[C@@H](C)N(C(=O)C2CC2)C[C@H]1C | nt | nt | 5 | nt | nt | nt
O=C(Nc1cccc(S(=O)(=O)N2CCCCC2)c1)C1CCCC1 | -3 | 22* | 34 | 6 | -5 | 11
O=C(Nc1ccc(Cl)c(Cl)c1)Nc1cc(S(=O)(=O)N2CCOCC2)ccc1N1CCCC1 | -4 | 11* | nt | 2 | 21 | 19
O=C(/C=C/Sc1ccccc1)c1ccccc1 | 8 | -38 | -2 | 6 | -6 | 81*
C[C@H]1CCCCO[C@@H](CN(C)C(=O)c2ccncc2)[C@@H](C)CN([C@@H](C)CO)C(=O)c2cc(NS(C)(=O)=O)ccc2O1 | nt | nt | -4 | nt | nt | nt
C[C@@H]1CCCCO[C@H](CN(C)Cc2ccc(C(=O)O)cc2)[C@@H](C)CN([C@@H](C)CO)C(=O)c2cc(NC(=O)Nc3cccc4ccccc34)ccc2O1 | nt | nt | 1 | nt | nt | nt
O=C(Nc1ccc(Nc2ccccc2)cc1)c1ccc(Cl)c([N+](=O)[O-])c1 | -4 | 24* | 16 | -8 | 0 | -3
O=C(NC(=S)NCCO)c1sc2ccccc2c1Cl | 4 | -2 | 53* | 2 | -6 | -1
CSC1=C(C#N)C(c2ccc(Cl)cc2)C2=C(CC(C)(C)CC2=O)N1 (centres undefined) | -6 | -4 | 8 | -5 | -4 | 35*
Nc1ccc2ccccc2c1[N+](=O)[O-] | -4 | 1 | -3 | -6 | -3 | 1
CO[C@H]1CN(C)C(=O)c2cc(NC(=O)NC3CCCCC3)ccc2OC[C@H](C)N(CC2CC2)C[C@H]1C | nt | nt | 2 | nt | nt | nt
SMILES | SMARCA2 act | GRIN3A LBD mod | esBAF inh | Vif inh | NadD block | SKN-1 block
CCc1ccc(NC(=O)c2cnc3n(c2=O)CCS3)cc1 | 2 | 1 | 61* | -1 | 6 | -1
Cc1ccc([N+](=O)[O-])cc1N=Nc1c(-c2ccc([N+](=O)[O-])cc2)[nH]n(C(N)=S)c1=O | nt | 30* | -47 | -54 | 53* | -6
C[C@H]1CN([C@@H](C)CO)C(=O)c2cccc(NS(=O)(=O)c3cn(C)cn3)c2O[C@@H]1CN(C)Cc1ccc(C(=O)O)cc1 | nt | nt | 1 | nt | nt | nt
O=C(C[C@@H]1CC[C@@H]2[C@H](COC[C@H](O)CN2Cc2nccs2)O1)NCc1ccccc1 | nt | nt | 6 | nt | nt | nt
COc1ccc(CC(=O)O)cc1O | -1 | -1 | -8 | -2 | 0 | 31
Brc1ccc(-n2cnc(-c3ccccc3)c2)cc1 | 0 | 0 | 12 | -2 | 0 | 40*
C[C@@H]1CN([C@H](C)CO)C(=O)c2cc(NC(=O)C3CC3)ccc2O[C@H]1CN(C)Cc1ccc(-c2ccccc2)cc1 | nt | nt | -5 | nt | nt | nt
COc1ccc(-c2cc(C(F)(F)F)nc(SCCC(=O)N3CCN(C)CC3)n2)cc1 | -2 | 0 | nt | -6 | -9 | 2
O=C(CN1CCCCC1)Nc1nnc(-c2ccccc2)s1 | 2 | 2 | 14 | 7 | 3 | -10
O=S(=O)(c1ccc(Cl)s1)N1CCCc2cccc(O)c21 | -3 | 9 | 84* | -5 | 1 | 11
C[C@@H]1CN([C@H](C)CO)S(=O)(=O)c2ccc(Br)cc2O[C@@H]1CN(C)C(=O)c1cnccn1 | nt | nt | 4 | nt | nt | nt
O=C(Cc1ccncc1)Nc1ccc2c(c1)[C@H]1C[C@@H](CC(=O)NC3CCCC3)O[C@H](CO)[C@H]1O2 | nt | nt | 3 | nt | nt | nt
C/C(=N/O)c1cccc(N2Cc3ccccc3C2)c1 | 2 | -5 | 63* | 0 | 16 | 12
Cc1ccccc1NC1=C/C(=N\S(=O)(=O)c2ccc(C(=O)O)cc2)c2ccccc2C1=O | -7 | -4 | 3 | 7 | 8 | 24
CCCCCc1ccc(-c2cn(Cc3ccc(C)cc3)nn2)cc1 | 5 | -3 | 18 | -6 | 6 | 8
CC(=O)Nc1cc2c(cc1Cl)-c1ccc(F)cc1C2O (centres undefined) | -1 | 1 | 4 | -3 | -2 | -1
C[C@@H]1CN([C@@H](C)CO)C(=O)c2ccccc2-c2ccccc2CO[C@H]1CN(C)S(=O)(=O)c1cccc(F)c1 | nt | nt | -4 | nt | nt | nt
Cc1ccc(NS(=O)(=O)c2ccc(C(=O)NCc3ccccn3)cc2)cc1 | 0 | 14* | 0 | -4 | -6 | 8
O=C(Cn1nnc(-c2ccc(OCc3ccccc3F)cc2)n1)N1CCOCC1 | 1 | 3 | 41* | -15 | 2 | -8
COc1cccc(-c2ccc3c(c2)[C@H]2[C@H](CCN2S(=O)(=O)c2ccccc2OC)[C@H](CO)N3)c1 | nt | nt | -2 | nt | nt | nt
CCCc1cn(CC[C@H]2CC[C@@H](NC(=O)Nc3ccccc3F)[C@@H](CO)O2)nn1 | nt | nt | 3 | nt | nt | nt
O=C(N/N=C/c1cn(-c2ccccc2)nc1-c1ccccc1)c1ccco1 | 2 | -9 | 44* | -10 | -3 | -5

Compound activity deposited in PubChem BioAssay by several laboratories.
